Where “and” joins values, the source holds several entries; their conditions need not be identical. Equal entries are not always repeated. This is part of a sample that, as a whole, favours compounds with a hit. Of some 83,000 tested, about 20% had one in any assay.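 Values shown are percent growth following 48 h exposure of cells in 96-well plates to a single concentration of compound; below 10 was considered active.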 Calls of active or inactive are those of the source.
The compounds below were run on HOP-62 NSCLC (assay: NCI-60 one-dose screen, 48 h (100 = growth as untreated, 0 = no growth, -100 = all killed)). Conditions: 1 µM.
Protocol: Growth inhibition of the HOP-62 human Non-Small Cell Lung tumor cell line is measured as a screen for anti-cancer activity. Cells are grown in 96 well plates and exposed to the test compound for 48 hours. Compounds are tested at a single concentration, which is 10^-5 M for most compounds. The reported endpoint is percent growth (GI% or GIPRCNT), where numbers from 0 - 100% represent growth inhibition, and numbers from -100% - 0 represent cell death. For example, a value of 40 represents 60% growth inhibition. A value of 0 means no net growth occurred over the course of the experiment. A value of -40 indicates 40% of cells at the beginning of the experiment died by the end of the experiment. A value of -100 means all cells are dead at the end of the experiment.
NCI-60 Human Tumor Cell Lines Screen was performed using the standard one-dose NCI protocol, which is described in more detail at https://dtp.cancer.gov/discovery_development/nci-60/default.htm.
Compounds with GIPRCNT values below 10 were considered active. Activity score was based on GIPRCNT using the following formula: […]
Score is 0 for GIPRCNT values of 100 or above, 50 for GIPRCNT values of 0, and 100 for GIPRCNT values of -100.
`CNC(=O)c1cc(Oc2ccc(CC(=O)Nc3cc(C(C)(C)C)nn3C)cc2)ccn1` was tested, and the growth was 55% (inactive).

Same assay, conditions: 10 µM
With `CNC(=O)c1cc(Oc2ccc(CC(=O)Nc3cc(C(C)(C)C)nn3C)cc2)ccn1` the growth was 77.6% (inactive).
In the case of `Cc1[nH]c(-c2nc3ccccc3[nH]2)c(C)c1C(=O)NC(C)C1CCCCC1` (stereo not given), the growth is reported as 95.5% (inactive).
`COc1ccc(Cl)cc1C(=O)NCCc1ccc(S(=O)(=O)NC(=O)NC2CCCCC2)cc1` was tested, and the growth was 88.3% (inactive).

Same assay, conditions: 10 µM unless noted
In the case of `COc1cc2c(c(OC)c1OC)-c1ccc(OC)c(=O)cc1[C@@H](NC(C)=O)CC2`, the growth is reported as 31.2% (inactive) and 24.6% (inactive) and 20% (inactive).
In the case of `Nc1ccc(N=Nc2ccc(S(=O)(=O)O)cc2)cc1S(=O)(=O)O`, the growth is reported as 118% (inactive) and 101% (inactive).
`CCOC(=O)C(CNc1ccccc1)C(=O)OCC` was tested, and the growth was 90.1% (inactive).
In the case of `Nc1ccccc1Nc1ccccc1`, the growth is reported as 103% (inactive) and 91.6% (inactive).
For `COc1cc(C(=O)N/N=C/c2ccc(N(C)C)cc2)cc(OC)c1OC`, the growth was 49% (inactive).
In the case of `NC(=S)NN=C1CCC(C2CCCCC2)CC1` (stereo not given), the growth is reported as 113% (inactive) and 111% (inactive).
In the case of `CN(C)c1ccc2nc3ccc(=[N+](C)C)cc-3sc2c1`, the growth is reported as 58.7% (inactive) and 24.6% (inactive) and 46.6% (inactive).
In the case of `CCN(CC)CCCC(CNc1ccnc2cc(Cl)ccc12)c1ccc(Cl)cc1` (stereo not given), the growth is reported as 4.57% (active) and 88.8% (inactive).
With `Cc1cc(O)c2c(c1)C(=O)c1cc(O)cc(O)c1C2=O` the growth was 97.9% (inactive) and 78.1% (inactive).
With `CCCCCCCCCCCCOc1ccccc1C=O` the growth was 85.3% (inactive).
In the case of `O=C(Cc1cccc2ccccc12)N/N=C/c1ccc2c(c1)CCC2`, the growth is reported as 67.1% (inactive).
For `CC(=O)Nc1ccc(O)cc1`, the growth was 111% (inactive) and 106% (inactive) and 104% (inactive).
In the case of `Cc1ccc(NCSc2ccc(Cl)cc2)cc1`, the growth is reported as 112% (inactive) and 87.8% (inactive).
`O=C(CCl)c1ccc2c(c1)Nc1ccccc1S2` was tested, and the growth was 97.6% (inactive) and 99.8% (inactive).
In the case of `O=C1c2ccccc2C(=O)c2c(NCCNCCO)ccc(NCCNCCO)c21`, the growth is reported as -20.4% (active) and 3.59% (active) and 9.04% (active).
For `O=C1OC(Oc2ccc(Br)cc2)(c2ccccc2)c2ccccc21` (stereo not given), the growth was 113% (inactive) and 107% (inactive).
With `CC12CCC(CC1)C(C)(C)O2` the growth was 110% (inactive).
With `Cc1cc(C)c(N)c(Br)c1` the growth was 92.6% (inactive) and 165% (inactive).
For `O=[N+]([O-])c1ccc(-n2[nH]nnc2=S)cc1`, the growth was 102% (inactive).
`Cc1ccc(S(=O)(=O)Nc2nc3ccccc3nc2Nc2ccc3nsnc3c2)cc1` was tested, and the growth was 48.5% (inactive) and 84.9% (inactive).
With `Cc1c(Cl)cccc1NCN1C(=O)c2ccccc2C1=O` the growth was 101% (inactive).
With `CCN(CC)CCCC(C)Nc1cnc(C(=O)Nc2cc(F)cc3cccnc23)cn1` (stereo not given) the growth was 64.1% (inactive) and -14.1% (active).
With `NC(=S)N/N=C(\c1ccc(Br)cc1)C1CC1` the growth was 96.4% (inactive) and 87% (inactive).
With `Clc1nc(Oc2ccccc2)nc(-c2cn(-c3ccccc3)c3ccccc23)n1` the growth was 101% (inactive).
`Nc1ccc2ccc(N)cc2c1` was tested, and the growth was 86% (inactive).
With `O=C1c2ccccc2C(=O)N1/N=C/c1ccc2c(c1)OCO2` the growth was 104% (inactive).
For `O=c1c2ccccc2nc2n1Cc1nc3ccccc3c(=O)n1C2`, the growth was 114% (inactive) and 105% (inactive).
For `O=C(CN1CCOCC1)N1CCOCC1`, the growth was 106% (inactive) and 112% (inactive).
With `CCC(O)c1ccccc1` (stereo not given) the growth was 87.2% (inactive) and 109% (inactive).
In the case of `O=C(O)C1(C(=O)O)CCC1.[NH2-].[NH2-].[Pt+2]`, the growth is reported as 98.2% (inactive) and 105% (inactive).
With `O=C(N/N=C/c1cccc2ccccc12)C1CC1` the growth was 104% (inactive) and 116% (inactive).
In the case of `CCN(CC)CCC(CNc1ccnc2cc(Cl)ccc12)c1ccc(OC)cc1` (stereo not given), the growth is reported as 83.4% (inactive) and 77.7% (inactive).
In the case of `Oc1ccccc1C=NCC1CCC(CN=Cc2ccccc2O)CC1` (stereo not given), the growth is reported as 94.5% (inactive).

Same assay, conditions: 30 µM
In the case of `CNC(=O)c1cc(Oc2ccc(CC(=O)Nc3cc(C(C)(C)C)nn3C)cc2)ccn1`, the growth is reported as 75.1% (inactive).

Same assay, conditions: 100 µM
For `Cc1[nH]c(-c2nc3ccccc3[nH]2)c(C)c1C(=O)NC(C)C1CCCCC1` (stereo not given), the growth was -54.4% (active).
For `COc1ccc(Cl)cc1C(=O)NCCc1ccc(S(=O)(=O)NC(=O)NC2CCCCC2)cc1`, the growth was 69.1% (inactive).
